Results published in the supplement of paper PMC11732987, “Enantioselective OTUD7B fragment discovery through chemoproteomics screening and high-throughput optimisation” (Communications Chemistry, 2025).

Experiments:
Assay in all cases: log2 ratio of Biotin-Ahx-Ub-VS probe labelling (fragment/DMSO); higher = less target engagement (more negative = stronger competition), active = hit call of the paper (q ≤ 0.05, log2 ratio ≤ -1)
Details in all cases: compound concentration: 200 uM; treatment time: 3 h
[1] = molecular target: USP34 (UniProt Q70CQ2)
Chain of USP34 (Q70CQ2 whole entry, the tested form may be a part): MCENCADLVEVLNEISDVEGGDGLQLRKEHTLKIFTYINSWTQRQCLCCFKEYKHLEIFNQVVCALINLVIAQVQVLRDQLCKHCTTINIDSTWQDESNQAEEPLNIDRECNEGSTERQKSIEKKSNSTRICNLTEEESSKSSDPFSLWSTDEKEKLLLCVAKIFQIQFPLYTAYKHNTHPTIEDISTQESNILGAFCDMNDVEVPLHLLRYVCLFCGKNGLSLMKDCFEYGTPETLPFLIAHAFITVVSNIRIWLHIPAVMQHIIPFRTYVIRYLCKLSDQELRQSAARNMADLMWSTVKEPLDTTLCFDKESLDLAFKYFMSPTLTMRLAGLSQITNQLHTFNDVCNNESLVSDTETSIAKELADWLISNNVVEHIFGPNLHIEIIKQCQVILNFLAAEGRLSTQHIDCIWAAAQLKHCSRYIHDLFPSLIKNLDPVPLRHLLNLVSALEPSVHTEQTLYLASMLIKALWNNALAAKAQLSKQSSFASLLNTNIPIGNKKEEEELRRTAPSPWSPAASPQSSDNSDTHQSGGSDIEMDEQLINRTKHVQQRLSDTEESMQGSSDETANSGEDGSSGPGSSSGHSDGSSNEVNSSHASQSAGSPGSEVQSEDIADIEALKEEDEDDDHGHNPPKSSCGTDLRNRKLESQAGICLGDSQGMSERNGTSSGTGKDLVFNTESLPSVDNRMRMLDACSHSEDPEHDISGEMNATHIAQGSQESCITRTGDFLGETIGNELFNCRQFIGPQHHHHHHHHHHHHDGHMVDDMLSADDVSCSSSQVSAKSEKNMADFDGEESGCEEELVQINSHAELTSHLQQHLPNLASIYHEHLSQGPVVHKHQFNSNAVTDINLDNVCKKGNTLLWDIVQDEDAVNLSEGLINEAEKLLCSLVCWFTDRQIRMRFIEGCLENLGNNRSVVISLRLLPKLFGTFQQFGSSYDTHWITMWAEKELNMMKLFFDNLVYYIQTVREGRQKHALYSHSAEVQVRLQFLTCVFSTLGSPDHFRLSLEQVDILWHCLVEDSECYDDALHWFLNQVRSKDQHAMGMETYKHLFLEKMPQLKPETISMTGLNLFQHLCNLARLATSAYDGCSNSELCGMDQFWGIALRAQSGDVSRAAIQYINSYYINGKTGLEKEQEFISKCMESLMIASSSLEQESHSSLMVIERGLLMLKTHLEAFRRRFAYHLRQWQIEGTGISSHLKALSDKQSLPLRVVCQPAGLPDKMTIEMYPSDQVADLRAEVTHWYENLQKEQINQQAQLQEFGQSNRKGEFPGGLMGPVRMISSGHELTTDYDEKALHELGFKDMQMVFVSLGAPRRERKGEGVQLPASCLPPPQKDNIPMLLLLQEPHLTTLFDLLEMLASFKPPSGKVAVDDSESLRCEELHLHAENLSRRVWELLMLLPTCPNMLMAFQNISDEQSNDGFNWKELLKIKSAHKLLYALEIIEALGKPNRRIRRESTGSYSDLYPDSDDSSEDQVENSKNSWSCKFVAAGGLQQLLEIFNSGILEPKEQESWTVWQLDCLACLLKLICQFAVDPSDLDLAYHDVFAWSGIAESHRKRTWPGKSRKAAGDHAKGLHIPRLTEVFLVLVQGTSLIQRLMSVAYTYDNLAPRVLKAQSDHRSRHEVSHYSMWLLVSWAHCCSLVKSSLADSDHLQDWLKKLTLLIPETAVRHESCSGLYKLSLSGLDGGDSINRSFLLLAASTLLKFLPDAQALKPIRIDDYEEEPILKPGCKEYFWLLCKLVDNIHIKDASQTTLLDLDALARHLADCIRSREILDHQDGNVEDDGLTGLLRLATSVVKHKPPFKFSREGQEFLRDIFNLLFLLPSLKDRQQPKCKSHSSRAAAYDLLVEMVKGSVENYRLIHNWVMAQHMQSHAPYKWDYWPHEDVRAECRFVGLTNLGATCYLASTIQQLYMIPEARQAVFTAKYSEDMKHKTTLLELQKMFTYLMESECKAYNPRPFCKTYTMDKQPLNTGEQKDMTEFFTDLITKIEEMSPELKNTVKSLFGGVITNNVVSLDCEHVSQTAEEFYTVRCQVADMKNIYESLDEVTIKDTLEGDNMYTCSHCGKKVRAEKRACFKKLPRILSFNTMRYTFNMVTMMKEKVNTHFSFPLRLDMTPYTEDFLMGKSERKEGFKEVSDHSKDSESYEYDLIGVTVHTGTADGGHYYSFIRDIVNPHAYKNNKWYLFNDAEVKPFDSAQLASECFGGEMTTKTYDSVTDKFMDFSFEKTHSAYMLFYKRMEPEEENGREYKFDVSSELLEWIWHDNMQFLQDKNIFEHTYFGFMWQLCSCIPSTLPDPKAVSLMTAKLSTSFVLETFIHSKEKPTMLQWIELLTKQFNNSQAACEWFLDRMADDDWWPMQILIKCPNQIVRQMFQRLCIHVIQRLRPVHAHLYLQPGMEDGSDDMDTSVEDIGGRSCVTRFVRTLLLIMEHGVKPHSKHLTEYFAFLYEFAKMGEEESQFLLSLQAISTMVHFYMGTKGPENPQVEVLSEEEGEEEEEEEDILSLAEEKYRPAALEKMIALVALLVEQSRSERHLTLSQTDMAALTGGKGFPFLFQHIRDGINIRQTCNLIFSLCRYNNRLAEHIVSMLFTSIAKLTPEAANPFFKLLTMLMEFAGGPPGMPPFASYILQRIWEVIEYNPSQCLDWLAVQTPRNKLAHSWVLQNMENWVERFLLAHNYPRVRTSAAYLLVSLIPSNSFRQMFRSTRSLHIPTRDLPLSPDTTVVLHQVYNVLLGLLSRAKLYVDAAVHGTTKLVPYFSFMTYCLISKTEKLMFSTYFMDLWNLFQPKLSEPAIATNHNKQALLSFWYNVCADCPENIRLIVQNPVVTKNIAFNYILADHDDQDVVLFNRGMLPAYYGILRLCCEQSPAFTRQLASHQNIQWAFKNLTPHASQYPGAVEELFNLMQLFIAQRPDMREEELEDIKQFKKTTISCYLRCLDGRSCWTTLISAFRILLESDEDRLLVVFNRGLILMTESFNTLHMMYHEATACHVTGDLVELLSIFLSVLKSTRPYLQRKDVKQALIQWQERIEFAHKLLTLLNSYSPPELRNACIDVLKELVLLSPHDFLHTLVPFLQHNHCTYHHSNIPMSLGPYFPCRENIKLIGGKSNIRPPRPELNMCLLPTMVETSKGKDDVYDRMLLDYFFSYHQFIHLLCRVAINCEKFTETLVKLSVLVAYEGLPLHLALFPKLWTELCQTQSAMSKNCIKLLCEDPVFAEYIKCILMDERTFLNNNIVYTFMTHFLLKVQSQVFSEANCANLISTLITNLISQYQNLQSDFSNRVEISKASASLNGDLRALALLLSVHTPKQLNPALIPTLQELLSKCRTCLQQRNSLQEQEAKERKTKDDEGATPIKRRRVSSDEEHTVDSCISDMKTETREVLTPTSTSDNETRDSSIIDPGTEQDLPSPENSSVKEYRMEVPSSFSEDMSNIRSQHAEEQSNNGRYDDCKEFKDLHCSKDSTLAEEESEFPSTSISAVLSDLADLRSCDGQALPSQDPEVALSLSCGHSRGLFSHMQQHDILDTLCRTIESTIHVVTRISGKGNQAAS
Outline: (§1)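 Labelling with Biotin-Ahx-Ub-VS (0.5 µM final, 1 h) followed a 3 h triplicate treatment of HEK293T lysate (495 µg per sample, Tris/CHAPS/IGEPAL buffer with protease inhibitors) with fragment at 200 µM or vehicle. Labelled DUBs were NeutrAvidin-enriched, digested with LysC and trypsin, and run by diaPASEF LC-MS/MS. The values, average log2 fragment/vehicle ratios by unpaired t-test, come from global-median-normalised Spectronaut label-free quantities. Proteins with ≥2 unique peptides were used.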

[2] = molecular target: T1, USP36 (UniProt Q9P275)
T1 sequence (whole entry): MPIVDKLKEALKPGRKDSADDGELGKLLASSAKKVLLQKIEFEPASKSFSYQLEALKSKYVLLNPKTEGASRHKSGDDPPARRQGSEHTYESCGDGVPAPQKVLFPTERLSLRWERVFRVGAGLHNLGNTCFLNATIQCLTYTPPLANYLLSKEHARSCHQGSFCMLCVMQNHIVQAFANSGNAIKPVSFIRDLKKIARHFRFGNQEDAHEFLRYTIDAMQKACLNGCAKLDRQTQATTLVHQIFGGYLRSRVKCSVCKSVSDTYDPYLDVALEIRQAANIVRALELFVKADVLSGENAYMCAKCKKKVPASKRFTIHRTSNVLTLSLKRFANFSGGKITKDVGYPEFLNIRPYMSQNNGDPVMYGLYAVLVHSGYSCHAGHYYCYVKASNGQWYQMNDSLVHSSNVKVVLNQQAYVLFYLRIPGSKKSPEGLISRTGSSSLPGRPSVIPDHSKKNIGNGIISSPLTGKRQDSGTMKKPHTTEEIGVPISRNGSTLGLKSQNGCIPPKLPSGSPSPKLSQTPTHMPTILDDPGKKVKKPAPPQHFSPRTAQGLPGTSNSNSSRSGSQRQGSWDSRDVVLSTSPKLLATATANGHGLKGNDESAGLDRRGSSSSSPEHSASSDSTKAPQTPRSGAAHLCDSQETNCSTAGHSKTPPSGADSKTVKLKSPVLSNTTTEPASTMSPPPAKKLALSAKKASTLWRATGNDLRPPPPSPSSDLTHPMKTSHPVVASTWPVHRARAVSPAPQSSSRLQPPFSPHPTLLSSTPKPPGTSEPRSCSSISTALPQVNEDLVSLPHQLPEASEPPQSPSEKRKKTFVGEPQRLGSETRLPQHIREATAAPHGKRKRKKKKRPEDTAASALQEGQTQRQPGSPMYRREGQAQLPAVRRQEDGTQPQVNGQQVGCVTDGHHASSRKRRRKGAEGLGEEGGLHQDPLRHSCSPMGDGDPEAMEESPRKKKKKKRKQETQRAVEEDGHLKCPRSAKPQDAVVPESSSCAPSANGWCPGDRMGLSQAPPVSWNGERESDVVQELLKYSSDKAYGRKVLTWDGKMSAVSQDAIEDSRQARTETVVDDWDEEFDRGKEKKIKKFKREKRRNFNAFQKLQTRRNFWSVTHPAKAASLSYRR
Outline: as §1

[3] = molecular target: T2, USP38 (UniProt Q8NB14)
T2 sequence (whole entry): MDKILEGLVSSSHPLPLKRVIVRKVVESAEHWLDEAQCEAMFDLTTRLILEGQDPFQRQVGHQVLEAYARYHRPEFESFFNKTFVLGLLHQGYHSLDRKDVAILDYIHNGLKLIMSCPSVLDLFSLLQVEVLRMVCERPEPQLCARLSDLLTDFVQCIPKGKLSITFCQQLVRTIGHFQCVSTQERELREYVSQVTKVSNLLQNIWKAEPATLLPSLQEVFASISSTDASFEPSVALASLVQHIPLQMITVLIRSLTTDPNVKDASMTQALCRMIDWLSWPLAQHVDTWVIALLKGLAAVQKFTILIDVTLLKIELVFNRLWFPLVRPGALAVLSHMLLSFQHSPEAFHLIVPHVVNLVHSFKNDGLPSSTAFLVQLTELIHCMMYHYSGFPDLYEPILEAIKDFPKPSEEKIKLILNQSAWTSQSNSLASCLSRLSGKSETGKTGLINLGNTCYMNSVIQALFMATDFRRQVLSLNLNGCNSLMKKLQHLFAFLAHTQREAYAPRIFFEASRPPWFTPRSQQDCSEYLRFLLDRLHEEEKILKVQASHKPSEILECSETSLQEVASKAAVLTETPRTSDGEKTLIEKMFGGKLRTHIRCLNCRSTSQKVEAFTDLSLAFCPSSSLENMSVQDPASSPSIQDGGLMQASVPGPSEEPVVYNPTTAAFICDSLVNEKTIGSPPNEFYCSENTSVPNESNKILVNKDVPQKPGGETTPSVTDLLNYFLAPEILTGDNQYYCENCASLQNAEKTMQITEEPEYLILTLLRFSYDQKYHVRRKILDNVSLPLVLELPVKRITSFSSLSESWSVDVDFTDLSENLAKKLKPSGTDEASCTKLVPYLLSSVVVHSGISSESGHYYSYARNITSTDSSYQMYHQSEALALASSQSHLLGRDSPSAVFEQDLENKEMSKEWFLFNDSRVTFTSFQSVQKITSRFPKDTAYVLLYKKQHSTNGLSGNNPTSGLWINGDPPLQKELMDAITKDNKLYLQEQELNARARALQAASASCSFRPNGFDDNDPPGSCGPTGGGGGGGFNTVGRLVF
Outline: as §1

[4] = molecular target: T3, USP39 (UniProt Q53GS9)
T3 sequence (whole entry): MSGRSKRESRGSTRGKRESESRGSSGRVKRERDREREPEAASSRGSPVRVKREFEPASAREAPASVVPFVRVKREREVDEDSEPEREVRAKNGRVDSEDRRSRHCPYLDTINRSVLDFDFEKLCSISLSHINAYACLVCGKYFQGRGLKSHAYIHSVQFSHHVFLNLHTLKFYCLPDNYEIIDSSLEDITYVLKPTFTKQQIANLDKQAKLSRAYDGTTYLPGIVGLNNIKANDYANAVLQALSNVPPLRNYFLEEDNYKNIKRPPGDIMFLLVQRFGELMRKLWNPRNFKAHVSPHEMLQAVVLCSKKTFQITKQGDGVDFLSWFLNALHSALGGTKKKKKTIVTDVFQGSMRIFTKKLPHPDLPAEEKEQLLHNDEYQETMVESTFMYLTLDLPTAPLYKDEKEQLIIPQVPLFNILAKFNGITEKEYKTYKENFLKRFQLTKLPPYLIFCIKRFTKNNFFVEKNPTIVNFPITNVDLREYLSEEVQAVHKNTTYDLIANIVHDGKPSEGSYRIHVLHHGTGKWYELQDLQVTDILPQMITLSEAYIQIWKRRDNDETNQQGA
Outline: as §1

[5] = molecular target: T4, USP4 (UniProt Q13107)
T4 sequence (whole entry): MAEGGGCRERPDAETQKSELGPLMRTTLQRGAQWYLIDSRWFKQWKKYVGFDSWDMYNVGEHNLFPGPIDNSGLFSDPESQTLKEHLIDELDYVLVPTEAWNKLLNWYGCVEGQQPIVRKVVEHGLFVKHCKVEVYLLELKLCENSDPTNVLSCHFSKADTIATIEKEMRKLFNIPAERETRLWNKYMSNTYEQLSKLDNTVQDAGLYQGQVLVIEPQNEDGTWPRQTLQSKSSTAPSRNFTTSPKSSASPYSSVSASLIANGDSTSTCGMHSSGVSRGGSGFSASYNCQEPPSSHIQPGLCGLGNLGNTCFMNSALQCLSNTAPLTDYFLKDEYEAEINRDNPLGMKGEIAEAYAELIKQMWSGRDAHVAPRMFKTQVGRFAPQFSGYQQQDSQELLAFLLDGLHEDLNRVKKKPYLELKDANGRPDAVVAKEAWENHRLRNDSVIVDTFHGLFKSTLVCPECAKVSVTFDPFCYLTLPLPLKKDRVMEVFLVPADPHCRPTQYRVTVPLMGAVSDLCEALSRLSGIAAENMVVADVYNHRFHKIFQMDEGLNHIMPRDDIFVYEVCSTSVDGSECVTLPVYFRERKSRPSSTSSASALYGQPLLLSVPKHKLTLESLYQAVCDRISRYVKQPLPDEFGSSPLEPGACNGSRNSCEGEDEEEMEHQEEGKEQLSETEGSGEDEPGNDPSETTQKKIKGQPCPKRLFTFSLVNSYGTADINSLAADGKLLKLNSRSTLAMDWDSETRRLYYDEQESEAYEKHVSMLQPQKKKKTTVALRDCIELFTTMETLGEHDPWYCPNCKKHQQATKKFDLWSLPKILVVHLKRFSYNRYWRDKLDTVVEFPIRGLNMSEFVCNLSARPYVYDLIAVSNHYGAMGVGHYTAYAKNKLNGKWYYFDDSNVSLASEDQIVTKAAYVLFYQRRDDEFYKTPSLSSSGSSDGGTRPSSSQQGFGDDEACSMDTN
Outline: as §1

Measured: log2 ratio of Biotin-Ahx-Ub-VS probe labelling

CCc1c[nH]c(CNC(=O)CCl)n1.Cl
inactive: [1] -0.213 | [2] -0.245 | [3] -0.15 | [4] 0.178 | [5] -0.159
